Pf Dd2 growth = Plasmodium falciparum Dd2 growth inhibition; P. falciparum Dd2 growth, SYBR Green, 72 h; Potency, µM (highest dose often 28.9 µM), inactives show at the top dose activity, negative = inhibition, most hits filed as inhibitors; 4.3% of 120,000 active; AID 1347417; active = well fitted inhibition curve with a large enough effect;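 also: plate controls were DMSO vehicle for no effect and reference drug for full effect; nearly all actives have a fitted effect of over 65% in size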
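Infected erythrocytes (Dd2, 0.3% parasitemia, 2.5% hematocrit final) are added to compound in RPMI-1640/Albumax II medium, grown 72 h at 37C in low oxygen, then lysed with saponin/Triton-X containing SYBR Green and read by fluorescence.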
The depositor's hits bear a star; [ ] = dose if it differs, or a comment. Shown is part of a subset that was picked to be rich in hits. Potency is read from the fitted curve at half-maximal effect.

`CCOc1ccc(-c2cc3nc(C4CCN(C(=O)OC(C)(C)C)CC4)c(C(=O)Nc4ccc(C)c(F)c4)cn3n2)cc1` gave Pf Dd2 growth 7.1µM*.
Screening O=C(NC1CCCN(c2cc(-c3ccc(F)cc3)[nH]n2)C1)C1CCCCC1 (stereo unspecified) returned Pf Dd2 growth inactive.
`COc1ccccc1-c1ncc[nH]1` gave Pf Dd2 growth 65%[76.6 µM].
Cc1nn(C)c2ncnc(N3CCCC(Cc4nc5ccccc5[nH]4)C3)c12 (stereo unspecified) was read as Pf Dd2 growth -2%.
`OCC1(Cc2ccccc2)CCN(Cc2ccccc2-c2ccco2)CC1` gave Pf Dd2 growth 8.9µM*.
O=C1NCc2ccccc2CC12CCCN2Cc1ccc(O)cc1 (stereo unspecified) was read as Pf Dd2 growth -23%.
For Cc1ccc(C2Cn3nnc(-c4noc(Cc5ccc(F)cc5)n4)c3CO2)cc1 (stereo unspecified) the results were Pf Dd2 growth -25%.
`O=C(CSc1nc2ccccc2nc1Cc1ccccc1)N1CCN(c2ccccc2)CC1` gave Pf Dd2 growth 44%.
Screening CCN(CC)c1cc2c(cc1F)c(=O)c(S(=O)(=O)c1ccccc1)cn2C returned Pf Dd2 growth -23%.
`CCOC(=O)C1(Cc2ccccc2)CCCN(C(=O)c2ccccc2SC)C1` (stereo unspecified) gave Pf Dd2 growth -34%.
Screening CCC(=O)N(C1CCOCC1)C1CCN(Cc2ccc(C)o2)CC1 returned Pf Dd2 growth 18%.
For O=c1c2c(n(Cc3cccnc3)n1-c1ccccc1)CN(CC1CC1)CC2 the results were Pf Dd2 growth inactive.
O=C(NC1CCOC2(CCOCC2)C1)c1csc(Cc2ccccc2)n1 (stereo unspecified) was read as Pf Dd2 growth 8%.
CCOCCOC1CCN(C(=O)Nc2ccccc2)CC1 was read as Pf Dd2 growth 6%.
CCOc1ccc(N2CC(c3nc(-c4cc(OC)c(OC)c(OC)c4)no3)CC2=O)cc1 (stereo unspecified) was read as Pf Dd2 growth 36%.
COc1ccc(CCC(=O)N2CCCN(c3cc(-c4ccc(Br)cc4)[nH]n3)CC2)cc1 was read as Pf Dd2 growth -8%.
CCOC(=O)CC1c2cc(OCC)c(OCC)cc2CCN1C(=O)Nc1cccc(Cl)c1 (stereo unspecified) was read as Pf Dd2 growth -23%.
Screening CCC(=O)N1CCN(c2nc3c(s2)CC(C(=O)NCc2ccc(F)cc2)CC3)CC1 (stereo unspecified) returned Pf Dd2 growth -29%.
Screening CCC(C)NC(=O)c1ccc2c(c1)sc1nc(-c3ccc(OC)cc3)cn12 (stereo unspecified) returned Pf Dd2 growth -15%.
Screening CNC(C)c1c(F)cccc1F (stereo unspecified) returned Pf Dd2 growth 2%[44.1 µM].
`CCN1c2cc(C(=O)N3CCN(c4ccccc4)CC3)ccc2C(=O)N2CCCCC21` (stereo unspecified) gave Pf Dd2 growth inactive.
For O=C1NCCCCCCN(C(=O)Nc2ccc3c(c2)OCCO3)[C@H]2CCC[C@@H]12 the results were Pf Dd2 growth inactive.
`COc1ccc([S+](=O)([O-])c2nnn3c2nc(NCCCOC(C)C)c2ccccc23)cc1` gave Pf Dd2 growth -14%.
For Cc1ccc(-c2nc(C(=O)NC(C)c3ccc(F)cc3)no2)cc1 (stereo unspecified) the results were Pf Dd2 growth 31%.
Screening CCOC(=O)c1cnc2c(C)cccc2c1Nc1ccc(OC(C)C)cc1 returned Pf Dd2 growth -30%.
`CC(C)c1ccc(NC(=O)Cn2c(=O)n(CC3CCC(C(=O)NCCc4ccccc4)CC3)c(=O)c3ccccc32)cc1` (stereo unspecified) gave Pf Dd2 growth 3.2µM*.
`CCCc1cnc2c(c1SCC(=O)Nc1ccccc1OCC)c(=O)n(C)c(=O)n2C` gave Pf Dd2 growth 2%.
Cc1ccc(NC(=O)Cn2c(=O)n(Cc3ccco3)c(=O)c3ccc(C(=O)NC4CCCC4)cc32)c(C)c1 was read as Pf Dd2 growth 1%.
For Cc1cccc(CN2CCN(Cc3nc(-c4ccco4)oc3C)C(C)C2=O)c1 (stereo unspecified) the results were Pf Dd2 growth 13µM*.
For CCOC(=O)c1ccc(N2C(=O)c3n[nH]c(-c4cccs4)c3C2c2cccc(F)c2)cc1 (stereo unspecified) the results were Pf Dd2 growth 7.9µM*.
Screening COc1cccc(OC)c1C(=O)NC1CC(=O)N(CCc2ccc(F)cc2)C1 (stereo unspecified) returned Pf Dd2 growth 0%.
`CCOC(=O)c1ccc(NC(=O)c2csc3c2CCCC3)cc1` gave Pf Dd2 growth -22%.
CC(C)Cc1cc(C[C@@H]2C[C@H](NC3CCOCC3)C2(C)C)no1 was read as Pf Dd2 growth inactive.
`COc1cc2cc(CN3CCC[C@@H]3CO)c(-c3cccc(Cl)c3)nc2cc1OC` gave Pf Dd2 growth 13µM*.

Screens deposited in PubChem by National Center for Advancing Translational Sciences (NCATS).
